Sampled rows, rich in hits. Any-hit rate of the full collection: about 6.6%.
PTAP TSG101 blk: blocks PTAP/TSG101 interaction to inhibit HIV-1 budding. AID 493005. Potency, µM (highest dose often 115 µM), for inactives: at the top dose activity change, negative = inhibition, usual class: inhibitors. 340,000 tested, under 10 active. Fluorescence polarization, FITC-PTAP peptide / Tsg101 binding. Q99816; active = well fitted inhibition curve with a large enough effect in the main read-out, with a control signal flat, not every such curve was filed as active; inconclusive = small, poorly fitted or top-dose-only effect, or effect the other way, or a change in a side signal; inactive = no such curve, though single readings can be large or run the other way; note: % of control where 0% means no effect
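Tsg101 binding domain (10 uM final) was mixed with compound and a FITC-labeled PTAP peptide (50 nM final) in HEPES pH 7.5 buffer with NaCl, Tween 20, EDTA and TCEP; fluorescence polarization was read after 20 min at r.t.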
RGS4 inh: blocks human RGS4-accelerated GTP hydrolysis | P49798 | Transcreener GDP fluorescence polarization, RGS4-accelerated GTP hydrolysis | Potency, µM (top dose mostly 114 µM), for inactives: at the top dose activity change, negative = inhibition, actives largely listed as inhibitors | hit rate 0.039% among 390,000; note: % is set by controls: 0 for no effect and ±100 for the full control effect; nearly all actives have a fitted effect of over 75% in size
Target sequence (P49798 whole entry, looked up): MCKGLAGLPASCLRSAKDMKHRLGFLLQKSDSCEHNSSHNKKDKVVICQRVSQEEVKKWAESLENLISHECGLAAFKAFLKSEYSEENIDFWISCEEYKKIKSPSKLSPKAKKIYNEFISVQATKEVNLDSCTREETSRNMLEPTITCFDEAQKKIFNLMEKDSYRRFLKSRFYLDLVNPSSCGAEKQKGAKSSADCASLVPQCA
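MLSMR compounds (23 nl, pin-transferred) preincubated 10 min at room temperature with a 500nM (2x) first reagent, then RGS4 at 900nM (2x) plus Transcreener GDP mix added; fluorescence polarization (620/688 nm) read before and after 90 min at 30 °C.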
KB-V1 MDR tox: kills drug-selected multidrug resistant KB-V1 cells. hit rate 3.4% among 400,000. AID 1347076. KB-V1 MDR cells viability, CellTiter-Glo, 72 h. Potency, µM (highest dose often 46.1 µM), most hits filed as cytotoxic; note: % is set by controls: 0 for no effect and ±100 for the full control effect; nearly all actives have a fitted effect of over 60% in size
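Cytotoxicity via CellTiter-Glo luminescence after 72 h compound exposure at 37 degrees C. Cells: drug-selected KB-V1 line, DMEM phenol-red free plus 10% FBS. Compounds tested at multiple concentrations; normalized data fitted to concentration-effect curves.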
KB-3-1 tox: KB-3-1 parental cell cytotoxicity; KB-3-1 viability, CellTiter-Glo ATP luminescence, 72 h; Potency, µM (doses to about 46.1 µM), hits mostly cytotoxic; hit rate 1.4% among 400,000; AID 1347075; note: % is set by controls: 0 for no effect and ±100 for the full control effect; nearly all actives have a fitted effect of over 60% in size
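Viability of parental KB-3-1 cells, measured by CellTiter-Glo luminescence, followed a 72 h incubation at 37 °C with pinned compounds in phenol-red-free DMEM containing 10% FBS.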
SW480 rerep: DNA re-replication induction in SW480 cells. hit rate 1.8% among 340,000. Potency, µM (top dose mostly 46.1 µM), for inactives: top-dose re-replication activation, actives largely listed as activators. SW480 DNA re-replication, Hoechst DNA content imaging, 48 h; note: % of control where 0% means no effect; nearly all actives have a fitted effect of over 55% in size
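Hoechst fluorescence of nuclei (405 nm excitation, 500-530 nm emission) measured by plate-scanning imager after 48 hr compound exposure at 37 C; re-replication scored as increased number of nuclei with elevated intensity.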
MCF10A rerep: DNA re-replication induction in MCF 10a cells. Potency, µM (doses to about 46.1 µM), for the others: top-dose activity, positive = re-replication, most hits filed as activators. MCF 10A DNA re-replication, Hoechst nuclear intensity, 48 h. hit rate 2.9% among 350,000; note: % of control where 0% means no effect; nearly all actives have a fitted effect of over 50% in size
Active calls of the source: *; ! = not confirmed by another sample; [ ] = dose if it differs, or a comment. Unless noted, calls come from the whole dose curve; as a rule, active = well fitted curve in the direction sought with a large enough effect; inconclusive = small, poorly fitted or top-dose-only effect, or another doubt; inactive = no such curve, though single readings can be large; an effect the other way counts as inactive or inconclusive. Potency is the fitted concentration of half-maximal effect.

`Cc1cc(C)c(S(=O)(=O)Nc2ccccc2)c(C)c1` gave PTAP TSG101 blk -3.7%, RGS4 inh -17.0%, KB-V1 MDR tox 18.4µM*, KB-3-1 tox inactive, SW480 rerep 3.9% and MCF10A rerep 9.1%.
CCCCNc1c(-c2ccc(OC)c(SC(C)CC)c2)nc2ccc(C)cn12 (centres undefined) was read as PTAP TSG101 blk -6.5%, RGS4 inh 8.6%, KB-V1 MDR tox 18.4µM*!, KB-3-1 tox inconclusive, SW480 rerep 12.8%[9.22 µM] and MCF10A rerep inconclusive.
`Cc1cc(C)n(-c2nc(Nc3ccccc3)nc(-n3nc(C)cc3C)n2)n1` gave PTAP TSG101 blk -8.1%, RGS4 inh 11.6%, KB-V1 MDR tox inactive, KB-3-1 tox inactive, SW480 rerep -9.8% and MCF10A rerep 4.6%.
For Cc1cc(Cl)c(S(=O)(=O)Nc2ccc(Cl)cn2)cc1OCC(N)=O the results were PTAP TSG101 blk -9.1%, RGS4 inh -22.5%, KB-V1 MDR tox inactive, KB-3-1 tox inactive, SW480 rerep -2.6% and MCF10A rerep -1.7%.
COc1ccccc1N(CC(=O)Nc1ccc2c(c1)OCO2)S(=O)(=O)c1ccc(C)cc1 was read as RGS4 inh -4.4%, KB-V1 MDR tox inactive and KB-3-1 tox inactive.
`CN1CCc2cccc3c2[C@H]1Cc1ccc(O)c(O)c1-3` gave PTAP TSG101 blk 0.8%, RGS4 inh inconclusive, KB-V1 MDR tox inconclusive, KB-3-1 tox inconclusive, SW480 rerep 8.2µM*! and MCF10A rerep 2.91µM*.
Screening Cn1nc(C(F)(F)F)c(C#N)c1N1CCN(c2ccccc2F)CC1 returned PTAP TSG101 blk 0.6%, RGS4 inh 28.2%, KB-V1 MDR tox inactive, KB-3-1 tox inconclusive, SW480 rerep -1.4% and MCF10A rerep inconclusive.
CCCCCCSc1ccc(-c2nc3cnccn3c2NCCCC)cc1 was read as RGS4 inh -7.1%, KB-V1 MDR tox inactive, KB-3-1 tox inactive, SW480 rerep 20.6µM* and MCF10A rerep inconclusive.
Screening C[C@@H](Nc1nc(Cl)nc2nc[nH]c12)c1ccccc1 returned RGS4 inh 9.0%, KB-V1 MDR tox inactive and KB-3-1 tox inactive.
Screening COc1cc(C(=O)N2CCN(c3ccccc3OC)CC2)c([N+](=O)[O-])cc1OC returned PTAP TSG101 blk -0.3%, RGS4 inh 10.8%, KB-V1 MDR tox inconclusive, KB-3-1 tox inconclusive, SW480 rerep inconclusive and MCF10A rerep 23.2%.
Screening COc1ccc(CNC(=O)c2cc3c(=O)n(Cc4ccc(OC)cc4)ccc3nc2C)cc1 returned RGS4 inh -20.5%, KB-V1 MDR tox inactive and KB-3-1 tox 2.59µM*.
Screening CCOC(=O)c1ccccc1NC(=O)c1ccccc1N(C)S(C)(=O)=O returned PTAP TSG101 blk -1.6%, RGS4 inh 0.1%, KB-V1 MDR tox 18.4µM*, KB-3-1 tox inactive, SW480 rerep -4.1% and MCF10A rerep -10.5%.
For CSc1ccc(-c2cc(=O)c3ccccc3o2)cc1 the results were PTAP TSG101 blk -4.5%, RGS4 inh -18.3%, KB-V1 MDR tox inactive, KB-3-1 tox inactive, SW480 rerep -4.2% and MCF10A rerep 0.1%.
For Cc1ccc(S(=O)(=O)NNC(=O)c2cc(C)c(C)cc2N)cc1 the results were PTAP TSG101 blk -4.1%, RGS4 inh -1.3%, KB-V1 MDR tox 16.4µM*, KB-3-1 tox inactive, SW480 rerep -0.4% and MCF10A rerep 14.0%.
`CCOC(=O)c1c(NC(=O)CSc2cn(CCNC(=O)c3c(F)cccc3F)c3ccccc23)sc2c1CCC2` gave RGS4 inh 7.9%, KB-V1 MDR tox inactive and KB-3-1 tox inactive.
Screening O=C(N/N=C/c1c(O)n(Cc2ccccc2)c(=O)c2ccccc12)c1cccnc1 returned PTAP TSG101 blk 20.7%, RGS4 inh -14.5%, KB-V1 MDR tox inconclusive, KB-3-1 tox 18.4µM*, SW480 rerep 22.6% and MCF10A rerep inconclusive.
Cc1cc(C)cc(N(CCC(=O)Nc2nnc(C)s2)S(=O)(=O)c2ccc(Cl)cc2)c1 was read as PTAP TSG101 blk -4.4%, RGS4 inh -7.8%, KB-V1 MDR tox 23.1µM*, KB-3-1 tox inconclusive, SW480 rerep 17.1% and MCF10A rerep inconclusive.

Screens deposited in PubChem BioAssay by National Center for Advancing Translational Sciences (NCATS).
